Nrf2 inh = Nrf2 pathway inhibition; actives 2.1% (n = 360,000); A549 ARE-Fluc reporter, luciferase luminescence, 18-24 h; Potency, µM (highest dose often 46 µM), inactives show top-dose activity change, negative = inhibition, most hits filed as inhibitors; note: % is set by controls: 0 for no effect and ±100 for the full control effect; nearly all actives have a fitted effect of over 60% in size
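Nrf2 function is reported as luminescence of an ARE-controlled luciferase in A549 cells. Compounds were tested at several concentrations, and a CellTiter-Fluor read on the same wells flagged cytotoxicity.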
ELG1 DNA repair = blocks ELG1-dependent DNA repair in HEK293T cells; HEK293T ELG1-luciferase reporter, luminescence, 16 h; DNA damage induced by 5-fluorouridine; Potency, µM (titrated, usually from 46.1 µM), without a hit: at the highest dose activity change, negative = inhibition, usual class: inhibitors; actives 2.3% (n = 330,000); note: % is set by controls: 0 for no effect and ±100 for the full control effect; nearly all actives have a fitted effect of over 55% in size
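HEK293T cells expressing luciferase-tagged ELG1 (2,000/well) received 5-Fluorouridine plus compound or DMSO for 16 hr at 37 °C. Luciferase was read by ONE-Glo luminescence after 30 min at room temperature.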
A549 viability = A549 cytotoxicity, counter-screen for Nrf2 inhibitors. A549 ARE-Fluc cells, CellTiter-Fluor viability, 18-24 h. Potency, µM (doses to about 46 µM), for inactives: at the highest dose activity change, negative = cytotoxicity, most hits filed as inhibitors. actives 0.16% (n = 390,000). AID 504648; note: % is set by controls: 0 for no effect and ±100 for the full control effect
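A549 ARE_Fluc cells in 5% FBS OPTI-MEM were exposed to compounds in concentration-response for 18-24 h at 37 deg C. Viability was read by CellTiter-Fluor fluorescence (Ex 405/Em 525) after 30 min, before the luciferase read.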
Nrf2 ARE act = activates Nrf2 signaling | AREc32 ARE-luciferase reporter (MCF7-derived line), luminescence, 24 h | Potency, µM (top dose mostly 46.1 µM), without a hit: at the highest dose activation, hits mostly activators | actives 0.31% (n = 410,000) | AID 624171; note: % of control where 0% means no effect; nearly all actives have a fitted effect of over 65% in size
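Luminescent ARE reporter assay in AREc32_Fluc cells: overnight plating at 37 deg C, 24 hr compound incubation, Steady-Glo added, 30 min RT before reading.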
* = called active by the depositor. This is a sample that favours compounds with a hit; in the whole collection about 3.7% have one here. Calls come from the whole dose curve; as a rule, active = well fitted curve in the direction sought with a large enough effect; inconclusive = small, poorly fitted or top-dose-only effect, or another doubt; inactive = no such curve, though single readings can be large; an effect the other way counts as inactive or inconclusive. Potency is the fitted concentration of half-maximal effect.

Screening CC(=O)Nc1ccc(S(=O)(=O)NC(C)C(=O)NCC(c2ccco2)N(C)C)cc1 (stereo not drawn) returned Nrf2 inh 5.3%, ELG1 DNA repair -1.9%, A549 viability -1.2% and Nrf2 ARE act 2.5%.
Screening N#Cc1nc(Nc2cccc3ccccc23)nc(NC2CCCC2)n1 returned Nrf2 inh 18.4µM* and A549 viability -22.6%.
Screening COc1ccc(NC(=S)N(CCc2c(C)[nH]c3ccccc23)Cc2cccnc2)cc1 returned Nrf2 inh 5.8%, ELG1 DNA repair -23.8%, A549 viability 3.8% and Nrf2 ARE act 5.3%.
Screening Cc1ccc(S(=O)(=O)NCCNC(=O)CN2CCOCC2)cc1 returned Nrf2 inh 0.9%, ELG1 DNA repair 15.0%, A549 viability 5.3% and Nrf2 ARE act 0.2%.
Screening Cc1cc(C)cc(NC(=O)CSc2ccc(-c3cccs3)nn2)c1 returned Nrf2 inh 10.3µM*, ELG1 DNA repair inconclusive, A549 viability -2.1% and Nrf2 ARE act 0.3%.
`C=CC(=O)Nc1cccc(Oc2ncnc3[nH]cc(-c4cnc5ccccc5c4)c23)c1` gave Nrf2 inh -16.5%, ELG1 DNA repair 7.3µM*, A549 viability 1.9% and Nrf2 ARE act 0.0%.
`Cc1cccc(Cn2c(=O)n(CCCC(=O)NCc3ccccc3Cl)c(=O)c3ccccc32)c1` gave Nrf2 inh 10.3µM*, A549 viability -18.4% and Nrf2 ARE act 0.2%.
`Cc1c(C(=O)N/N=C/c2cccnc2)sc(N)c1C#N` gave Nrf2 inh inconclusive, ELG1 DNA repair inconclusive, A549 viability -3.3% and Nrf2 ARE act inconclusive.
For CC(=O)c1ccc(S(=O)(=O)N2CCN(C(=O)c3ccc(-n4nc(C)c(Cl)c4C)cc3)CC2)cc1 the results were Nrf2 inh 25.9µM*, ELG1 DNA repair inconclusive, A549 viability -0.4% and Nrf2 ARE act 0.0%.
For O=C(CNC(=O)c1ccccc1F)OCc1nc2ccccc2s1 the results were Nrf2 inh inconclusive, ELG1 DNA repair inconclusive, A549 viability -0.2% and Nrf2 ARE act 0.6%.
For CN(C)c1cc[n+](CC(=O)c2cccs2)cc1 the results were Nrf2 inh inconclusive, ELG1 DNA repair 4.8%, A549 viability -14.0% and Nrf2 ARE act 0.1%.
Screening Cc1cc(NC(=O)c2cccc(S(=O)(=O)N3CCCCCC3)c2)n(-c2ccccn2)n1 returned ELG1 DNA repair -8.7%, A549 viability inconclusive and Nrf2 ARE act -0.5%.
For O=C1C(NS(=O)(=O)c2cccs2)=C(N2CCN(Cc3ccccc3)CC2)C(=O)c2ccccc21 the results were Nrf2 inh 3.8%, ELG1 DNA repair 23.1µM*, A549 viability -16.8% and Nrf2 ARE act -0.8%.
`Nc1c(C(=O)Nc2ccc(OC(F)(F)F)cc2)sc2nc(-c3ccncc3)ccc12` gave Nrf2 inh 6.51µM*, A549 viability -4.3% and Nrf2 ARE act 6.3%.
Screening O=C1/C(=C/c2cccnc2)CCC/C1=C\c1cccnc1 returned Nrf2 inh 3.7%, ELG1 DNA repair 4.11µM*, A549 viability -4.2% and Nrf2 ARE act inconclusive.
For COc1ccc(C2/C=C\CN(C(=O)Nc3ccc(C(F)(F)F)cc3)CC(=O)N2Cc2ccc(F)cc2)cc1 (stereo not drawn) the results were Nrf2 inh 23.1µM*, ELG1 DNA repair -29.4%, A549 viability -3.6% and Nrf2 ARE act 0.0%.
S=c1nc(-c2ccccn2)c(-c2ccccn2)n[nH]1 was read as Nrf2 ARE act -0.2%.
CC(C)Oc1ccc(CN2CCc3nc(Nc4ccc5c(c4)OCCO5)ncc3C2)cc1 was read as A549 viability -14.4% and Nrf2 ARE act 0.6%.
`c1ccc(CNc2ncnc3scc(-c4cccs4)c23)nc1` gave Nrf2 inh inconclusive, ELG1 DNA repair 8.2µM*, A549 viability -7.1% and Nrf2 ARE act inconclusive.
Screening Cc1cccc(OCCSc2nc3ccc(NC(=O)COc4ccccc4)cc3s2)c1 returned Nrf2 inh 14.9%, A549 viability 12.5% and Nrf2 ARE act 3.0%.
Screening COc1ccc(C(=O)N(Cc2ccccc2)Cc2cccs2)c(O)c1 returned Nrf2 inh 9.6% and A549 viability -1.2%.
`COc1cc(NS(=O)(=O)c2ccc(C)cc2C)cc(OC)c1OC` gave Nrf2 inh 10.3µM*, ELG1 DNA repair 10.3µM*, A549 viability -21.0% and Nrf2 ARE act -0.3%.
For CCN(CC)CCCN(Cc1cc2cc(OC)c(OC)cc2[nH]c1=O)C(=O)Nc1ccccc1 the results were Nrf2 inh 8.4%, ELG1 DNA repair inconclusive, A549 viability 7.1% and Nrf2 ARE act 3.6%.
Screening COc1cc(OC)cc(C(=O)Nc2nnc(-c3cccnc3)o2)c1 returned Nrf2 inh inconclusive, ELG1 DNA repair inconclusive, A549 viability -8.5% and Nrf2 ARE act 0.1%.
O=C(CN1CCN(CC(=O)Nc2ccccc2Cc2ccccc2)CC1)Nc1ccccc1Cl was read as Nrf2 inh -20.5%, ELG1 DNA repair 25.9µM*, A549 viability -8.9% and Nrf2 ARE act 0.3%.
For CCCn1c(NC(=O)CCNC(=O)c2ccccc2Cl)nc2ccccc21 the results were Nrf2 inh 12.7%, ELG1 DNA repair 20.6µM*, A549 viability -0.1% and Nrf2 ARE act 5.9%.
Screening Cc1ccc(Nc2nc(-c3cccnc3)nc3ccccc23)cc1 returned Nrf2 inh -17.3%, ELG1 DNA repair inconclusive, A549 viability -12.3% and Nrf2 ARE act 0.0%.
`Cc1ccc(NC(=O)c2ccc(NCCCN3CCOCC3)c([N+](=O)[O-])c2)cc1Cl` gave Nrf2 inh -10.9%, ELG1 DNA repair 18.4µM*, A549 viability -14.1% and Nrf2 ARE act 5.4%.
`CCN(CC)C(=O)N1CCN(C(=O)N(CC)CC)CC1` gave Nrf2 inh 2.0%, ELG1 DNA repair -18.6%, A549 viability 0.1% and Nrf2 ARE act -0.5%.
`Clc1nc(NCc2cccs2)c2[nH]cnc2n1` gave Nrf2 inh 23.1µM* and A549 viability -2.1%.
CCOC(=O)c1cc(-c2ccc(OC)cc2F)nc2c1c(C)nn2CCC#N was read as Nrf2 inh inconclusive, ELG1 DNA repair 11.6µM*, A549 viability -0.4% and Nrf2 ARE act -0.1%.
For COc1cccc(CNC(=O)CN2C(=O)CSc3c2c(C)nn3-c2ccccc2)c1 the results were Nrf2 inh -20.4%, A549 viability -3.4% and Nrf2 ARE act 0.9%.
Cc1ccc(S(=O)(=O)c2c(N)n(/N=C/c3ccco3)c3nc4ccccc4nc23)cc1 was read as Nrf2 inh inconclusive, ELG1 DNA repair -22.3%, A549 viability -4.6% and Nrf2 ARE act -0.2%.
For CSc1ncnc2c1ncn2CCCNCCCN1CCCC1=O the results were Nrf2 ARE act -0.3%.
For O=S1(=O)Nc2c(cc(Cl)c3ccc(Cl)nc23)-c2ccccc21 the results were Nrf2 inh 19.2% and A549 viability -3.2%.
